# MmCpn inh = Inhibitors of TCP-1 ring complex (TRiC) of Methanococcus maripaludis (MmCpn): qHTS. Chaperonin Mm-Cpn (Methanococcus maripaludis). purified Mm-Cpn ATPase, ADP Transcreener TR-FRET. Potency, µM (series often up to 76.9 µM), without a hit: top-dose activity, negative = inhibition, actives largely listed as inhibitors. 330,000 tested, 0.031% active. AID 504842, 2011; note: potency is the fitted concentration of half-maximal effect; nearly all actives have a fitted effect of over 80% in size
#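 Purified archaeal Mm-CPN (25nM final) preincubated 10 min at 37degC with compound, then 10uM ATP for 30 min at 37degC; ADP measured by HTRF Transcreener TR-FRET; buffer 30 mM TRIS pH 7.4, 100mM KCl, 5mM MgCl2, 1mM DTT.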
# Sfp PPTase inh = qHTS Assay for Inhibitors of Bacillus subtilis Sfp phosphopantetheinyl transferase (PPTase) | 4'-phosphopantetheinyl transferase ffp (Bacillus subtilis), Q9F4F7 | Biochemical Sfp PPTase activity, qHTS | Potency, µM, without a hit: largest response in the series, negative = inhibition, usual class: inhibitors | 310,000 tested, 3.5% active;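 note: the enzyme is Sfp with the accession as filed and its product quenches rhodamine fluorescence; potency is the fitted concentration of half-maximal effect; 0% = enzyme reaction without inhibitor and -100% = no enzyme wells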
#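 Fluorescence-quenching assay: 15 nM Sfp-PPTase preincubated 15 min at room temperature with compound, then 5 uM rhodamine-CoA and 12.5 uM BHQ-2-labelled YbbR peptide added. Fluorescence (ex 525/em 598 nm) read at start and after 30 min; difference gives rate.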
# VDR inhibitor = Inhibitors of the vitamin D receptor (VDR): qHTS | Vitamin D3 receptor (Homo sapiens), P11473 | VDR-SRC2-3 peptide fluorescence polarization, 2 h | Potency, µM, inactives show max response, negative = inhibition, usual class: inhibitors | 400,000 tested, 0.93% active | AID 504847, 2011; note: potency is the fitted concentration of half-maximal effect
# Target sequence (P11473 whole entry, looked up): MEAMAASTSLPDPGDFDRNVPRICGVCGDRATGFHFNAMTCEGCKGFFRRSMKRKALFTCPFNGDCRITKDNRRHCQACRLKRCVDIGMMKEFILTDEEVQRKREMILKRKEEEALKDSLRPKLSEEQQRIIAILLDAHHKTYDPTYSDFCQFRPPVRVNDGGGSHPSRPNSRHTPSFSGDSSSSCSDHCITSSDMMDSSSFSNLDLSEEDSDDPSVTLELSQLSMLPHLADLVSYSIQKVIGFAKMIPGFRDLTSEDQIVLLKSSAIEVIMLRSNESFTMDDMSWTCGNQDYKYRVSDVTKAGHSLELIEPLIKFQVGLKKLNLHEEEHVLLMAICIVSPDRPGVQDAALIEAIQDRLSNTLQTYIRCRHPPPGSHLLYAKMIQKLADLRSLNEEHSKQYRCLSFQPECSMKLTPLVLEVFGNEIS
#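 Fluorescence polarization assay of small-molecule disruption of VDR binding to coregulator peptide SRC2-3. Compounds and controls pin-transferred, then read after 2 h incubation at ambient room temperature.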
# CCT modulator = High-Throughput Screening for Modulators of Cytosolic Chaperonin Activity | purified chaperonin ATPase assay, HTRF ADP detection, 30 min | activity change, % (test concentration not listed), hits read low | 360,000 tested, 0.3% active; in the data active = activity change below about -30%
#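 ATPase activity: ADP formed was measured by HTRF Transcreener (665/615 nm ratio) after 30 min at 37 deg C with 10 uM ATP. Compounds screened at one 76 uM concentration against 40 or 20 nM TRiC in Tris pH 7.4/KCl/MgCl2/DTT buffer.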
# PLK1 PBD inh = qHTS for Inhibitors of PLK1-PDB (polo-like kinase 1 - polo-box domain): Primary Screen. Serine/threonine-protein kinase PLK1 (Homo sapiens), P53350. Plk1 PBD binding of FITC phosphopeptide, fluorescence polarization. Potency, µM, for the others: max response, negative = inhibition, hits mostly inhibitors. 360,000 tested, 2.8% active. AID 720504, 2013; note: potency is the fitted concentration of half-maximal effect; series mostly up to about 57 µM; nearly all actives have a fitted effect of over 65% in size
# G9a inh = qHTS Assay for Inhibitors of Histone Lysine Methyltransferase G9a; G9a H3K9 monomethylation, AlphaScreen, 2 h; Potency, µM (series often up to 102 µM), for the others: at the top dose activity, negative = inhibition, most hits filed as inhibitors; 350,000 tested, 8.8% active; note: potency is the fitted concentration of half-maximal effect; nearly all actives have a fitted effect of over 75% in size
# Target sequence (Q96KQ7 913-1193 limits assumed): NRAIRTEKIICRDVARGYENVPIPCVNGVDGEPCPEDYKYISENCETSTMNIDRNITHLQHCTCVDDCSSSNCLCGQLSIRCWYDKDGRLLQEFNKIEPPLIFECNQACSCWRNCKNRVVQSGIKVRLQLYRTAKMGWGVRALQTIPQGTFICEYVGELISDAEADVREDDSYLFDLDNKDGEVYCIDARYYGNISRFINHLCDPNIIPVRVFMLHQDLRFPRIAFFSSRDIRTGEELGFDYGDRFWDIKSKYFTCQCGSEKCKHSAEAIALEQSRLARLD
#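 Readings reflect AlphaScreen signal from monomethyl-H3K9 antibody detection. HMT at 20 nM; substrate b-H3K9 500 nM; cofactor SAM 20 uM; 2 h RT reaction; compounds tested as titrations in qHTS with 15 min preincubation.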
# An asterisk follows results filed as active; ? = inconclusive; · = no result shown; ! = not confirmed by another sample; [ ] = another dose, or the depositor's remark. Most compounds without a hit are left out; they make up all but 10% or so of the library. Unless noted, calls come from the whole dose curve; as a rule, active = well fitted curve in the direction sought with a large enough effect; inconclusive = small, poorly fitted or top-dose-only effect, or another doubt; inactive = no such curve, though single readings can be large; an effect the other way counts as inactive or inconclusive. Unless noted, % is set by controls: 0 for no effect and ±100 for the full control effect.
SMILES,MmCpn inh,Sfp PPTase inh,VDR inhibitor,CCT modulator,PLK1 PBD inh,G9a inh
O=C(C=Cc1ccccn1)c1ccccc1,·,·,20µM*,-1,?,·
CC(C)(Oc1ccc(Cl)cc1)C(=O)Nc1nc2ccc(S(C)(=O)=O)cc2s1,·,·,-13%,·,·,11µM*
CC(OC(=O)CCCN=C1NS(=O)(=O)c2ccccc21)C(=O)N(C)c1ccccc1 (configuration not stated),-3%,·,-4%,-4,-3%,40µM*
COc1ccc2oc(-c3ccccc3)c(OC)c(=O)c2c1,·,-9%,·,·,·,·
CC(C)=C1C(=O)NN(c2cccc(Cl)c2)C1=O,2%,12%,-10%,-2,-7%,?
O=C(Nc1cc(S(=O)(=O)N2CCOCC2)ccc1N1CCCC1)c1ccccc1F,·,·,·,-1,3%,·
Cc1cc(C(=O)OCC(=O)Nc2ccccc2Br)c(C)o1,1%,·,-26%,-53*,-5%,·
CCn1cc(C(=O)NN)c(=O)c2cc(F)c(N3CCN(C)CC3)cc21,-1%,10%,-17%,0,-9%,-14%
COc1cc(C2C(C(=O)c3ccc(C)o3)=C(O)C(=O)N2c2cc(C)on2)ccc1OCc1ccccc1 (configuration not stated),-2%,8%,-18%,-1,-26%,45µM*
CCCCN(CC)C(=O)CCCn1c(=O)c2cccn2c2ccccc21,·,·,5%,·,·,-26%[59 µM]
CCC(C)NC(=O)C1=CC(c2ccc3c(c2)OCO3)=NS(=O)(=O)N1C (configuration not stated),·,·,12%,·,·,-6%[59 µM]
Cc1cc(C)c2sc(N(CCN(C)C)C(=O)CCS(=O)(=O)c3ccccc3)nc2c1,1%,-12%,-18%,0,-2%,40µM*
COc1ccccc1C(=O)Nc1c(C(=O)N(CCN(C)C)Cc2ccco2)oc2ccccc12,0%,-11%,5%,-2,-9%,40µM*!
Cc1nc(NS(=O)(=O)c2ccccc2)sc1NC(=O)Nc1ccccc1,-14%,45µM*,-22%,-1,-28%,?
Cc1ccc(NCc2nc3ccccc3n2C)cc1,3%,?,-1%,-1,-3%,-7%[12.7 µM]
CC1=NN(c2ccccc2)C(=O)C1C(=O)C(=O)Nc1ccc(F)cc1 (configuration not stated),1%,-5%,-20%,2,-1%,35µM*
Cc1n[nH]c(=S)n(NC(=O)/C=C/C(=O)Nn2c(=S)[nH]nc(C)c2=O)c1=O,-4%,?,-16%,-1,-22%,?
CCSc1nnc(NC(=O)C(CC)(C(F)(F)F)C(F)(F)F)s1,0%,13%,-9%,2,-7%,50µM*
O=C1c2ccccc2C(=O)c2c1cccc2-n1nnc2ccccc21,-4%,3%,5%,-8,-4%,?
CCN=c1scc(-c2ccco2)n1/N=C/c1ccc(O)cc1,0%,35µM*,-17%,-2,-10%,35µM*
CN(C)c1ccc(-c2nc3ccccn3c2/N=C/c2ccc(Br)cc2)cc1,-14%,-30%,-22%,-2,0%,10µM*
Cc1ccc(-n2c(SCC(=O)N3CCC(C)CC3)nc3c([nH]c4ccccc43)c2=O)cc1,·,·,12%,·,·,0%[59 µM]
OCC1CCCCN1C(=S)NCc1ccco1 (configuration not stated),-3%,50µM*,-10%,-2,1%,·
O=C(Nc1ccc(Cl)cc1)Nc1cnccn1,-5%,1%,4%,1,30µM*,·
COc1ccc(CN2CC(C(=O)N3CC(C)CC(C)C3)CC2=O)cc1 (configuration not stated),-1%,15%,-9%,1,27µM*,2%[59 µM]
SMILES,MmCpn inh,Sfp PPTase inh,VDR inhibitor,CCT modulator,PLK1 PBD inh,G9a inh
O=C1Nc2ccccc2C1Cc1ccc(OC(F)(F)F)cc1 (configuration not stated),-1%,23%,-10%,-1,-10%,1%
CCC1CCCCN1C(=S)NC(=O)c1cc(S(=O)(=O)N2CCOCC2)ccc1C (configuration not stated),-25%,1%,6%,0,-9%,45µM*
Cc1ccc(CN2C(=O)c3ccccc3Sc3ccc(C(=O)NC4CCCCC4)cc32)cc1,·,·,2%,·,·,10%[59 µM]
Cn1cccc1C(=O)N1CCC2(CCCN(c3ccccc3)C2)CC1,·,-7%,?,·,·,1%[12.7 µM]
COc1ccc(CCNC(=O)CCc2c(C)c3cc4c(C)c(C)oc4cc3oc2=O)cc1,·,·,4%,·,·,-2%[59 µM]
CCCC[C@H](NC(=O)[C@H](CC(C)C)NC(=O)CNC(=O)[C@@H](NC(=O)[C@H](Cc1ccccc1)NC(=O)[C@H](CO)NC(=O)[C@@H](N)CC(=O)O)C(C)C)C(N)=O,·,-3%,1%,·,·,·
Cc1cc(NC(=O)N(C)CCc2c(C)nn(C)c2C)ccc1Br,·,·,5%,·,·,10%[59 µM]
O=C(O)CSc1ccccc1C(=O)O,0%,-1%,8%,-1,-7%,45µM*
CC(=O)Nc1ccc(-n2c(=O)c3ccccc3c3ccccc3c2=O)cc1,2%,10%,?,-1,-29%,-38%
Cc1ccc(N=C2C(=O)Nc3c(C)cccc32)cc1,-14%,2%,-22%,0,-2%,14%
O=C(CSc1nc2ccccc2c(=O)n1CC1CCCO1)NCc1ccc2c(c1)OCO2 (configuration not stated),-22%,13%,-20%,-1,27µM*,-6%
C=Cc1ccc(CN2CCCN(Cc3ccc(Cl)cc3)S2(=O)=O)cc1,-1%,-1%,?,2,15µM*,3%[12.7 µM]
N#CNc1nc(O)cc(=O)[nH]1,-2%,?,3%,-1,-11%,50µM*
Cc1ccc(C)c(N2CCN(S(=O)(=O)c3cc(C(=O)Nc4ccc(Oc5ccccc5)cc4)ccc3F)CC2)c1,·,·,16%,·,·,-7%[59 µM]
Cc1ccc2c(c1)NC(=O)C(CC(=O)NCc1cccnc1)O2 (configuration not stated),1%,?,-22%,0,-27%,32µM*
Nc1cc(Cl)ccc1Oc1ccc(Cl)cc1,-4%,-10%,-20%,-10,-9%,-35%
N#C/C(=C\c1ccc(-c2ccc(C(=O)O)cc2)o1)c1nc2ccccc2[nH]1,0%,-12%,13%,1,44%,-37%[59 µM]
CCCCOC(=O)Nc1ccc(C(C)C)cc1,0%,6%,4%,-5,-7%,23%[59 µM]
Brc1ccccc1OCCNCc1ccccc1,1%,-25%,6%,-3,-4%,7.9µM*
C=CCNc1sc(C(=O)c2ccccc2)c(N)c1-c1nc2ccccc2s1,-2%,20µM*,-14%,2,17µM*,22µM*

# Screening data as filed in PubChem BioAssay.
